The source of these data is PubChem BioAssay (Tox21).

Inconclusive results are not listed. Unmarked numbers belong to inactive results. Activity calls are given as the source filed them. Calls follow the shape of the dose curve; as a rule, active = well fitted cell-killing curve with a large enough effect in the repeat runs; inconclusive = weak or mixed curves, or effect the other way; inactive = flat fitted curve, though single readings scatter.

Assay [1] can be described thus: cAMP Responsive Elements (CRE) small molecule antagonists, cell-based qHTS assay: qHTS cell viability counter screen (AID 2060913). Also: nearly all actives have a fitted effect of over 40% in size. In short, it runs like this: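 CRE-bla HEK293T cells (2,000/well, 18 h) given compound plus NKH477 0.25 uM final for 3 h at 37C; viability counter-screen by CellTiter-Glo luminescence in same wells after 30 min.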
Assay [2] is described as follows: cAMP Responsive Elements (CRE) small molecule agonists, cell-based qHTS assay: qHTS cell viability counter screen (AID 2060914).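 Also: viability read after 3 h of compound exposure; nearly all actives have a fitted effect of over 50% in size.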 In short, it runs like this:
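HEK 293T CRE-bla; DMEM + 10% dialyzed FBS, 25 mM HEPES; 18 h pre-incubation; compound 3 h, 37 °C/5% CO2; CellTiter-Glo added after reporter read; luminescence after 30 min RT.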
On the technique in general: qHTS replaces the single test concentration by a dilution series.
% is scaled to controls: 0 for no effect and ±100 for the full control effect.

For `O=c1cc(-c2ccc(O)cc2)oc2cc(O)cc(O)c12`, the Potency entry in assay [1] and in assay [2] was “inactive” each time.
Consider `C=C(CC(=O)O)C(=O)O`, for which the Potency result in assay [1] and in assay [2] was “inactive” each time.
For `Cc1cn([C@H]2C[C@H](N=[N+]=[N-])[C@@H](CO)O2)c(=O)[nH]c1=O`, the Potency result in assay [1] and in assay [2] was “inactive” in each case.
As for `Clc1cc(Cl)c(Cl)nc1Cl`, the Potency entry in assay [1] and in assay [2] was “inactive” throughout.
As to `CC(=O)OCC(=O)[C@@]1(O)CC[C@H]2[C@@H]3CCC4=CC(=O)C=C[C@]4(C)[C@@]3(F)[C@@H](O)C[C@@]21C`, the Potency entry in assay [1] and in assay [2] was “inactive” in each case.
For `CCNc1cc(O)ccc1C`, the Potency entry in assay [1] and in assay [2] was “inactive” each time.
Regarding `CCOC(=O)/C=C/c1ccccc1`, the Potency result in assay [1] and in assay [2] was “inactive” each time.
For `[Cl][Pt-2]([Cl])([Cl])[Cl]`, the Potency result in assay [1] and in assay [2] was “inactive” each time.
For the compound `CCc1c(C)cc(N)c(CC)c1N`, the Potency result in assay [1] and in assay [2] was “inactive” throughout.
`COC(=O)c1ccc(C(=O)O)cc1`: the Potency entry in assay [1] and in assay [2] was “inactive” each time.
As to `CC(C)[C@@H]1CC[C@@H](C)C[C@H]1O`, the Potency result in assay [1] and in assay [2] was “inactive” throughout.
For the compound `CC[C@H]1OC(=O)[C@H](C)[C@@H](O[C@H]2C[C@@](C)(OC)[C@@H](O)[C@H](C)O2)[C@H](C)[C@@H](O[C@@H]2O[C@H](C)C[C@H](N(C)C)[C@H]2O)[C@](C)(O)C[C@@H](C)CN(C)[C@H](C)[C@@H](O)[C@]1(C)O`, the Potency result in assay [1] and in assay [2] was “inactive” each time.
As to `O=C(O)[C@H](O)[C@@H](O)[C@H](O)[C@H](O)CO`, the Potency entry in assay [1] and in assay [2] was “inactive” throughout.
On to `Cc1cc(C)c(C(=O)O)c(C)c1`, for which the Potency result in assay [1] and in assay [2] was “inactive” in each case.
On to `COc1ccnc2c1CCCCC2S(=O)c1nc2ccccc2[nH]1` (centres undefined), for which the Potency entry in assay [1] and in assay [2] was “inactive” in each case.
In the case of `O=c1[nH]ncc2ccccc12`, the Potency result in assay [1] and in assay [2] was “inactive” throughout.
Regarding `CC(C)OC(=O)C(O)(CC(=O)O)CC(=O)O`, the Potency entry in assay [1] and in assay [2] was “inactive” throughout.
For the compound `Nc1ccc(Cl)c([N+](=O)[O-])c1`, the Potency result in assay [1] and in assay [2] was “inactive” in each case.
As for `O=C(O)CCCCCCCCC(=O)O`, the Potency result in assay [1] and in assay [2] was “inactive” each time.
With `SCCSCCS`, the Potency entry in assay [1] and in assay [2] was “inactive” throughout.
On to `N[C@@H](CCC(=O)N[C@@H](CS)C(=O)NCC(=O)O)C(=O)O`, for which the viability change, negative = cytotoxic in assay [1] is 4.12% [at 18.9 µM]. Besides, the activity change, negative = cytotoxicity in assay [2] was -1.41% [at 18.9 µM].
In the case of `CC/C=C\CCOC(C)OCC` (centres undefined), the Potency entry in assay [1] and in assay [2] was “inactive” each time.
Take `CC(C)c1cc2c(cc1S(=O)(=O)O)[C@@]1(C)CCC[C@@](C)(C(=O)O)[C@@H]1CC2`: the Potency result in assay [1] and in assay [2] was “inactive” throughout.
Consider `N#CC1(O)CCCCC1`, for which the Potency entry in assay [1] and in assay [2] was “inactive” each time.
For the compound `CCN(CC)CCN`, the Potency result in assay [1] and in assay [2] was “inactive” throughout.
Consider `CC(C)COC(=O)/C=C/c1ccccc1`, for which the Potency entry in assay [1] and in assay [2] was “inactive” throughout.
As to `CCOC(=O)CC(O)(CC(=O)OCC)C(=O)OCC`, the Potency entry in assay [1] and in assay [2] was “inactive” each time.
Turning to `NNC(=O)c1ccncc1`, the Potency entry in assay [1] and in assay [2] was “inactive” throughout.
Consider `O=CN1CCCCC1`, for which the Potency entry in assay [1] and in assay [2] was “inactive” throughout.
With `Nc1cc(Cl)cc(S(=O)(=O)O)c1O`, the Potency entry in assay [1] and in assay [2] was “inactive” in each case.
Consider `O=C(CCCN1CCC(O)(c2ccc(Cl)cc2)CC1)c1ccc(F)cc1`, for which the Potency entry in assay [1] and in assay [2] was “inactive” throughout.
For the compound `OC[C@H]1O[C@@](CO)(O[C@H]2O[C@H](CO)[C@@H](O)[C@H](O)[C@H]2O)[C@@H](O)[C@@H]1O`, the Potency entry in assay [1] and in assay [2] was “inactive” in each case.
Take `CCCCC(CC)COCC1CO1` (centres undefined): the Potency entry in assay [1] and in assay [2] was “inactive” in each case.
As to `c1ccc(CNCCNCc2ccccc2)cc1`, the Potency result in assay [1] and in assay [2] was “inactive” throughout.
With `O=C(O)/C=C(\CC(=O)O)C(=O)O`, the Potency result in assay [1] and in assay [2] was “inactive” throughout.
For the compound `CC1=C(C/C=C(\C)CCC[C@H](C)CCC[C@H](C)CCCC(C)C)C(=O)c2ccccc2C1=O`, the Potency entry in assay [1] and in assay [2] was “inactive” in each case.
In the case of `Cc1coc2ccccc2c1=O`, the Potency result in assay [1] and in assay [2] was “inactive” each time.
Consider `O=[N+]([O-])c1nccn1CO[C@@H](CO)[C@H](O)CO`, for which the Potency result in assay [1] and in assay [2] was “inactive” each time.
As to `CC(C)CC(C)(C)C`, the Potency entry in assay [1] and in assay [2] was “inactive” in each case.
In the case of `O=C(O)COc1ccc2ccccc2c1`, the Potency result in assay [1] and in assay [2] was “inactive” throughout.
For `CCc1c(C(=O)O)c(=O)cnn1-c1ccc(Cl)cc1`, the Potency entry in assay [1] and in assay [2] was “inactive” throughout.
Turning to `CCc1cccc(CC)c1NC(=O)C(=O)O`, the Potency entry in assay [1] and in assay [2] was “inactive” each time.
Turning to `COc1cc(C(=O)NCCCCCC(=O)O)cc(OC)c1OC`, the Potency entry in assay [1] and in assay [2] was “inactive” in each case.
Regarding `CC(O)CN` (centres undefined), the Potency result in assay [1] and in assay [2] was “inactive” throughout.
`O=S(=O)(O)c1ccc(O)c2ncccc12`: the Potency result in assay [1] and in assay [2] was “inactive” each time.
As to `CC(CN1CC(=O)NC(=O)C1)N1CC(=O)NC(=O)C1` (centres undefined), the Potency result in assay [1] and in assay [2] was “inactive” in each case.
Turning to `c1ccc2c(c1)Oc1ccccc1S2`, the Potency entry in assay [1] and in assay [2] was “inactive” throughout.
Take `CCCCCCCCC(=O)Cl`: the Potency result in assay [1] and in assay [2] was “inactive” throughout.
For the compound `Cc1cc([N+](=O)[O-])ccc1N`, the Potency entry in assay [1] and in assay [2] was “inactive” throughout.
Turning to `ICCc1ccccc1`, the Potency result in assay [1] and in assay [2] was “inactive” in each case.
With `COC(C)(C)CCO`, the Potency result in assay [1] and in assay [2] was “inactive” in each case.
For `CC(=O)OC/C=C(C)/C=C/C=C(C)/C=C/C1=C(C)CCCC1(C)C`, the Potency entry in assay [1] and in assay [2] was “inactive” throughout.
